# According to ChEMBL document CHEMBL3988442, “University of Dundee, Small-Polar-MMV Screening Library” (2021):
# For some assays here: Results with a measured potency or affinity are listed apart.
# Legend:
# Set-up in all cases: scale not given: direction of the effect not stated beside the values
# [1] = molecular target: Protein translocase subunit SecA (Escherichia coli (strain K12)) (UniProt P10408); test: Assay to Identify E. coli SecA ATPase Inhibitors; type: functional; conditions: 30 µM
# [2] = molecular target: T1, Ubiquitin-activating enzyme e1, putative (Leishmania donovani (strain BPK282A1)) (UniProt E9BSI1); test: Leishmania donovani Ubiquitin Activating Enzyme (LdE1); type: functional; conditions: 30 µM
# T1 sequence (whole entry): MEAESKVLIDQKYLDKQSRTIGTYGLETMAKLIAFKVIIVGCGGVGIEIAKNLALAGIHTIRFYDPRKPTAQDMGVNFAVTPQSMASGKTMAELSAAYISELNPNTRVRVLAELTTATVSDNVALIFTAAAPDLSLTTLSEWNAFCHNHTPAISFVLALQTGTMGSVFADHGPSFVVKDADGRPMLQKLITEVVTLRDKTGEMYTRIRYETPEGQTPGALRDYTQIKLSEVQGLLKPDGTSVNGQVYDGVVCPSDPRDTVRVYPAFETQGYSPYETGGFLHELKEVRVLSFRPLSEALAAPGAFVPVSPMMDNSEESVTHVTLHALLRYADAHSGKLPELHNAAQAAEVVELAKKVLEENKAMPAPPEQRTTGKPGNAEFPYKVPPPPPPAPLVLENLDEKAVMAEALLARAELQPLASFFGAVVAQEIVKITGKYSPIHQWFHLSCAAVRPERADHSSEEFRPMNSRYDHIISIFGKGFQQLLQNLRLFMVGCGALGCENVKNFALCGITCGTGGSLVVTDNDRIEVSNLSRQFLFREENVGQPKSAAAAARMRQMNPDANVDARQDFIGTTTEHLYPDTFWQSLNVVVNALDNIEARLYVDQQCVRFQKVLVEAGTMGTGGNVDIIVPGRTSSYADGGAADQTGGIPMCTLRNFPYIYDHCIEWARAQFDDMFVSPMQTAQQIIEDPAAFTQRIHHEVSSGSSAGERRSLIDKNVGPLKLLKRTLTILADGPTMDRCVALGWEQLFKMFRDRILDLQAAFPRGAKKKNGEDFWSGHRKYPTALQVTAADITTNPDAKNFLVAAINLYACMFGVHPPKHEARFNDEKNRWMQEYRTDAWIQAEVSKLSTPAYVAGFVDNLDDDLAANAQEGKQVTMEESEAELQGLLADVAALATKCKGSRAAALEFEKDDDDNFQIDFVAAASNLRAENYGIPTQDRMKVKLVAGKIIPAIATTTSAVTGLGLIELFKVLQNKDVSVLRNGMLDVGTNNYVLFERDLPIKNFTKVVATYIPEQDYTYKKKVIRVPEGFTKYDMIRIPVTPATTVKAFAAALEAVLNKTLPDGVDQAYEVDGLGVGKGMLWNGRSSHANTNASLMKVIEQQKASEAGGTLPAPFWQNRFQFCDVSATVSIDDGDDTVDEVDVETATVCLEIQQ
# [3] = molecular target: AMP-activated protein kinase, AMPK (Homo sapiens) (UniProt P54646+O43741+P54619+Q9UGJ0+Q9Y478+Q13131+Q9UGI9); test: AMP-dependent Kinase enzyme assay. An in vitro enzyme assay that detects ADP turnover that is directly proportional to AMPK activity. This uses naive AMPK that is activated during the assay with MK-8722; type: functional; conditions: 30 µM
# [4] = molecular target: Sialic acid-binding Ig-like lectin 9 (Homo sapiens) (UniProt Q9Y336); test: Hs-Siglec9 ALPHAscreen SOP 20170721; conditions: 10 µM
# Trypanosoma cruzi = test: Trypanosoma cruzi phosphomannomutase and mannose-1-phosphate guanylyltransferase assay; type: functional; conditions: 10 µM
# [5] = molecular target: T2, Arginase-2, mitochondrial (Homo sapiens) (UniProt P78540); test: in vitro enzyme assay to detect the production of urea directly proportional to the activity of Arginase II; type: functional; conditions: 33.3 µM; also: in the data most compounds retested in dose-response had high values
# T2 sequence (whole entry): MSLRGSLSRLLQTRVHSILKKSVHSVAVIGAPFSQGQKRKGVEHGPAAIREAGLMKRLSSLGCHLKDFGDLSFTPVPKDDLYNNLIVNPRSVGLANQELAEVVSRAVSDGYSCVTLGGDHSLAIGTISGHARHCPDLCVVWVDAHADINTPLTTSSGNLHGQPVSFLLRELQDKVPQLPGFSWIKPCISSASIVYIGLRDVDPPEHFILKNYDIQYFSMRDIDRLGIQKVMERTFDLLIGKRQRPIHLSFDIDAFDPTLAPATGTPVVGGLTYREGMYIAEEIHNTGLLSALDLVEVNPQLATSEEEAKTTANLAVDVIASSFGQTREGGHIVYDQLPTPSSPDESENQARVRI
# [6] = molecular target: T3, Proteasome subunit beta (Trypanosoma cruzi) (UniProt O96673); test: Trypanosoma cruzi proteasome chymotrypsin-like activity (TcProtChymo) assay.; also: in the data most compounds retested in dose-response had high values; type: functional; conditions: 9.37 µM
# T3 sequence (whole entry): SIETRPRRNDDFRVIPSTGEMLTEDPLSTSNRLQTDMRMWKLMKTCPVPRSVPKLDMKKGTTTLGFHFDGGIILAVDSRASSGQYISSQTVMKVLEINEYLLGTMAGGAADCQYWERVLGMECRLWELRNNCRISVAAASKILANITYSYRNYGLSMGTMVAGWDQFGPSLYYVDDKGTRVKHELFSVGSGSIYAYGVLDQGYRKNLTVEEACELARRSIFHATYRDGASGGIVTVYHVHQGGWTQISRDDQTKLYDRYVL
# Homo sapiens = species: Homo sapiens; test: To identify inhibition of the IFN signalling (Jak-Stat) pathway via expression of an eGFP reporter gene under the control of an IFN-stimulated response element (ISRE) containing MxA promoter.; type: functional; conditions: 30 µM
# [7] = molecular target: T4, Tyrosyl-tRNA synthetase, putative (Trypanosoma cruzi (strain CL Brener)) (UniProt Q4DSP6); test: Trypanosoma cruzi tyrosyl tRNA synthetase (TcYRS) _High Tyrosine SOP; type: functional; conditions: 30 µM; also: in the data most compounds retested in dose-response had high values
# T4 sequence (whole entry): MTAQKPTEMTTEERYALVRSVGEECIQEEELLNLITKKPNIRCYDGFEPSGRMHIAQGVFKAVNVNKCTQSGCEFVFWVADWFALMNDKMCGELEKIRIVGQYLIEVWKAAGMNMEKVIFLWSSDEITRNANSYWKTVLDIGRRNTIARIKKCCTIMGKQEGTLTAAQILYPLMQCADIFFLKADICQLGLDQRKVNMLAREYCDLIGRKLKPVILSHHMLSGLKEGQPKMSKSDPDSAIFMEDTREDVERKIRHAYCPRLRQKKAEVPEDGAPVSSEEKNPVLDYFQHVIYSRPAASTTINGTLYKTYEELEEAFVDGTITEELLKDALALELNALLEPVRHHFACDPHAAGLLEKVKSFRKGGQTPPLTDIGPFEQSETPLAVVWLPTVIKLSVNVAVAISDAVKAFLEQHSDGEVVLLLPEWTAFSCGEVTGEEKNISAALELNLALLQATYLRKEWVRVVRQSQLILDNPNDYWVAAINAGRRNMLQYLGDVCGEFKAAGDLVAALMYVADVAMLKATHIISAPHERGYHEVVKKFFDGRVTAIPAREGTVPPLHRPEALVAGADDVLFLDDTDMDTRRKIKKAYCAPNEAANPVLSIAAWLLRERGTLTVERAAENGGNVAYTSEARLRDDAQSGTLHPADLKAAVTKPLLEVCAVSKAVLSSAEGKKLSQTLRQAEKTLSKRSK
# [8] = molecular target: T4, Tyrosyl-tRNA synthetase, putative (Trypanosoma cruzi (strain CL Brener)); test: Trypanosoma cruzi tyrosyl tRNA synthetase (TcYRS) SOP; type: functional; conditions: 30 µM
# [9] = molecular target: Chromo domain-containing protein 1 (Saccharomyces cerevisiae (strain ATCC 204508 / S288c) (Baker's yeast)) (UniProt P32657); test: ScCHD-1 Enzyme Inhibition Assay; type: functional; conditions: 30 µM; also: in the data most compounds retested in dose-response had high values
# Sequence of Chromo domain-containing protein 1 (Saccharomyces cerevisiae (strain ATCC 204508 / S288c) (Baker's yeast)) (P32657 whole entry, the tested form may be a part): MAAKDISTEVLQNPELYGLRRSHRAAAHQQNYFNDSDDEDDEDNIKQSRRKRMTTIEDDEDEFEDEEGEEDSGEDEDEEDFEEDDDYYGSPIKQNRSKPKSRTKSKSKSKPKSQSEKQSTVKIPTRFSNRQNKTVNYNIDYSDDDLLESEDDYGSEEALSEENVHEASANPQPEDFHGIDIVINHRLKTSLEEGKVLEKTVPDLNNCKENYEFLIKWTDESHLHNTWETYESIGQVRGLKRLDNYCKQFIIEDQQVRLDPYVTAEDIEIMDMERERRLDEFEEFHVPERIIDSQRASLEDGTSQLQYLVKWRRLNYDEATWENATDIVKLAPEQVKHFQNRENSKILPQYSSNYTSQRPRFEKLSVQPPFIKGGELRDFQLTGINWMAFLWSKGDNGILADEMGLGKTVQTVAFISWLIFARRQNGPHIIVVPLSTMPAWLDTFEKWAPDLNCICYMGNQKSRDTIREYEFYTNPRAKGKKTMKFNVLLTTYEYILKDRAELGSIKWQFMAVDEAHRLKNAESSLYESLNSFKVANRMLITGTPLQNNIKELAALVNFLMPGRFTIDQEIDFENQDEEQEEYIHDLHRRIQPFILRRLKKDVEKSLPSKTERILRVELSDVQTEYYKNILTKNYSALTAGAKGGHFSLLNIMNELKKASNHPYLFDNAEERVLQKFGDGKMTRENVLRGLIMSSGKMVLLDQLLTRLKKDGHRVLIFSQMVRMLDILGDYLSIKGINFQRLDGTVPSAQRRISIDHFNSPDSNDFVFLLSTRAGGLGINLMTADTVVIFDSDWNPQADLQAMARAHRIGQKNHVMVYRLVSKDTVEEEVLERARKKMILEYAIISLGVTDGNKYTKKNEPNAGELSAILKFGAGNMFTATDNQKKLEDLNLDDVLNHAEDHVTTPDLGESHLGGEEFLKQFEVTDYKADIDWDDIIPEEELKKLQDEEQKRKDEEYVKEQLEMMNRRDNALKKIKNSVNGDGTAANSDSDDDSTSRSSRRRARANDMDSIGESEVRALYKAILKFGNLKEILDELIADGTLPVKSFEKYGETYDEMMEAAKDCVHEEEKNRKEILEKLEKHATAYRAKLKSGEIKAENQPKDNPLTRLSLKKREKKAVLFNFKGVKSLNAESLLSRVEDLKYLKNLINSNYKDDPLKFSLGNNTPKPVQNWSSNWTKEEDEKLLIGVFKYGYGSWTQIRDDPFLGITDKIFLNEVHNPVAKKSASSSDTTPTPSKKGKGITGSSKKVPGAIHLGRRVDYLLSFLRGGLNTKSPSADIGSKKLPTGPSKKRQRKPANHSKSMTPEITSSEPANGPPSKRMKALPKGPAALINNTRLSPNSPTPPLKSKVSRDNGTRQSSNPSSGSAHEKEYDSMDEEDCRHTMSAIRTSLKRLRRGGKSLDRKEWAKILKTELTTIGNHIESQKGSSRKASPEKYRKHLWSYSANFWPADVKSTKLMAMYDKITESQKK
# Sequence of Protein translocase subunit SecA (Escherichia coli (strain K12)) (P10408 whole entry): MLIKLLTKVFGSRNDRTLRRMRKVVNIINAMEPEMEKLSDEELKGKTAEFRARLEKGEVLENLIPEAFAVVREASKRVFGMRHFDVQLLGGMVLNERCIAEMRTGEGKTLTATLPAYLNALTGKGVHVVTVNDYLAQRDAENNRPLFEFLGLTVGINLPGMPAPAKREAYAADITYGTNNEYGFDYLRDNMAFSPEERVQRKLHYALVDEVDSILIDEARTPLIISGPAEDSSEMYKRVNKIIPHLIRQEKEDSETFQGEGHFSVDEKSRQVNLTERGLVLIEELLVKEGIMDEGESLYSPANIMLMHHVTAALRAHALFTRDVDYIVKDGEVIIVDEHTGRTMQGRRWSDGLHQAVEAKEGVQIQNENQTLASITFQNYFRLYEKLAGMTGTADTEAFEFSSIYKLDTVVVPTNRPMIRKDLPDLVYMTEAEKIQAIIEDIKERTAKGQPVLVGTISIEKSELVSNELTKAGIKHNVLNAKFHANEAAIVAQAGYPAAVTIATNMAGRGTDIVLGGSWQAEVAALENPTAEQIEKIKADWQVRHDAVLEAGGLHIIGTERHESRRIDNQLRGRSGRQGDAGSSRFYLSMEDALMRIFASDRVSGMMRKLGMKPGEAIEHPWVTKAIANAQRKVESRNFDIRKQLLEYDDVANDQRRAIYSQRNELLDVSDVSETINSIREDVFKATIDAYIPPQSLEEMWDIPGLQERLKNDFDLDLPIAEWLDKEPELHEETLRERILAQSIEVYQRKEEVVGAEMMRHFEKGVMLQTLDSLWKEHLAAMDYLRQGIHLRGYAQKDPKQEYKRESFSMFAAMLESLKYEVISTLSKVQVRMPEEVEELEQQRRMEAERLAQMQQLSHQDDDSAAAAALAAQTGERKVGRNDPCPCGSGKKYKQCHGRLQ
# Sequence of Sialic acid-binding Ig-like lectin 9 (Homo sapiens) (Q9Y336 whole entry): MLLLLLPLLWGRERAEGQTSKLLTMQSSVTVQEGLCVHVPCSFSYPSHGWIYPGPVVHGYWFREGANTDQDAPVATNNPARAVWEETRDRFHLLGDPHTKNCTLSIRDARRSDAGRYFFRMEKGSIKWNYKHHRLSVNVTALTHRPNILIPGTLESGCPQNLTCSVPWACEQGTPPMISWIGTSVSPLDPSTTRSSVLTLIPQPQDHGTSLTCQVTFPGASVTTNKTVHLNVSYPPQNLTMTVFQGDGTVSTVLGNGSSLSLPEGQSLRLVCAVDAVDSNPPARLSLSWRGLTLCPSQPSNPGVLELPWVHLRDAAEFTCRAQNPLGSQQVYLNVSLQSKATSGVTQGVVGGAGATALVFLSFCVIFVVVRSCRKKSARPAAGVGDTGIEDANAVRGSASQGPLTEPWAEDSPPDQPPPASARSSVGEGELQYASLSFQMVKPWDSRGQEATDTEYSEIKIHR
SMILES,Percent Effect [1] [%],Percent Effect [2] [%],Percent Effect [3] [%],Percent Effect [4] [%],Percent Effect (Trypanosoma cruzi) [%],Percent Effect [5] [%],Percent Effect [6] [%],Percent Effect (Homo sapiens) [%],Percent Effect [7] [%],Percent Effect [8] [%],Percent Effect [9] [%]
O=C(C1=CCCC1)N1CCO[C@H]2[C@@H](Oc3ccccn3)CC[C@@H]21,-2.61,13.3,4.5,0.0747,0.787,3.96,9.96,9.01,7.45,16.7,-3.61
Cc1nc(C)n(C2CCCN(C(=O)c3sccc3C3CC3)C2)n1 (configuration not stated),-1.6,2.53,-0.568,-3.81,-5,1.9,0.409,22.4,-2.46,-8.86,-7.52
CC(C)CCn1c(=O)nc2n1C(=O)N(c1ccc(F)cc1)C2,-5.09,-2.63,10.5,-4.96,-1.46,-10.7,12.4,13.5,-2.13,-10.4,15.2
O=c1cc(CN2CCCC2)nc2n1CCCN(Cc1ccsc1)C2,-0.492,17.3,3.4,2.2,-1.57,-9.68,14.4,-8.49,4.23,7.69,-10.8
Cn1cc(-c2cnc(N3CCOCC3)nc2)cc1C(=O)NCCO,-0.798,5.33,1.84,-0.344,-8.86,5.83,8.37,-3.42,0,6.41,-7.59
CN(C)C(=O)CN1C[C@@H]2CC[C@H](C1)N(Cc1cccc(Cl)c1Cl)C2,6.03,2.74,1.3,-0.255,2.58,-19.6,22.5,14,10.4,25.9,0.27
Cc1ccc(CNCc2nnc3n2CCCC3C(F)(F)F)o1 (configuration not stated),-2.71,5.33,2.9,-7.37,-6.13,-3.12,8.54,11.4,0.546,3.7,-5.76
Cc1csc([C@@H]2C[C@@H]3CCN(C(=O)c4ccnnc4)C[C@H]3O2)n1,0.296,2.6,5.97,6.2,-0.296,-0.645,-0.174,12.4,6.35,8.97,-1.14
CNC(=O)CSc1nc2c(cnn2Cc2ccc(F)cc2)c(=O)[nH]1,-1.62,11,8.78,2.62,-3.33,0,16.5,33.3,0,10,-6.75
CCCn1nc(C2CCNCC2)n(Cc2ccccc2)c1=O,-2.26,13.5,-3.97,17,7.34,-5.71,10.2,0.924,5.82,14.6,-1.76
O=S1(=O)C[C@@H]2[C@H](C1)N(Cc1ncc[nH]1)CCN2CC1CC1,-2.38,0,-1.5,-1.31,-3.28,1.43,3.45,1.15,5.82,14.6,-2.92
O=C(CN1CCC(c2cccc(F)c2)C1)NCC(F)(F)F (configuration not stated),-0.194,18.4,-1.43,-3.51,3.57,-1.15,18.1,36.1,6.37,21.9,-8.57
Cc1noc2ncc(C(=O)NCC3CCOC3)cc12 (configuration not stated),-4.3,0,-6.17,-5.94,-6.96,1.53,6.35,26.5,2.45,0,-12.5
Cc1cc(CN(C)C(=O)C2CCCN(C(=O)c3ccc(Cl)cc3)C2)no1 (configuration not stated),-4.75,-39,3.47,5.71,-0.885,-20.7,11.7,0.275,2.15,11.1,-7.95
N#CC1(C(=O)N2CCN(c3nccs3)CC2)CCCCC1,-1.57,13.2,7.71,8.98,-2.26,2.68,11,-3.2,7.35,17.1,-6.21
CN(C)CC1CN(c2ncnc3[nH]ccc23)CCO1 (configuration not stated),-5.15,16.5,22,2.27,0.103,-1.94,13.9,28.5,7.29,15.2,-33
CCc1n[nH]c(C2CN(Cc3nccn3CC)CCO2)n1 (configuration not stated),-0.0966,20.8,-2.5,-14.5,2.45,6.53,9.62,7.94,12.4,25.9,-16.2
O=C(Cc1ccccn1)N1CCN(CC2CC2)c2ncccc2C1,-4.53,10.7,3.91,0.314,0.591,-0.699,4.85,9.79,6.38,16.7,-7.07
CN(C)c1ccc(CNC(=O)c2ccc(Cl)cc2F)cc1,-6.46,21.1,-2.58,2.05,1.46,-4.73,13.7,11.1,4.25,20.8,-6.29
Cc1ccc(CN2CCN(CC3CC3)[C@@H]3CS(=O)(=O)C[C@@H]32)cc1C,-7.02,5.33,-1.63,3.97,-7.11,2.08,15.5,2.7,-2.73,8.64,-5.38
O=C(c1ccccn1)N1CCc2nc(-c3cnccn3)nc(O)c2C1,0.65,12.2,8.6,0.354,-3.36,-0.232,11.7,14.4,4.3,14.3,-12.2
COCC1c2c(cnn2CC2CC2)CCN1Cc1cccs1 (configuration not stated),-0.701,-5.33,6.98,7.58,-2.51,-9.5,10.1,-16.5,3.12,-2.5,-3.74
